Screening data: PubChem, National Center for Advancing Translational Sciences (NCATS)
SMN2 splice enh = qHTS Assay for Enhancers of SMN2 Splice Variant Expression; HEK293 SMN2-luciferase splicing reporter, luminescence, 30-36 h; Potency, µM (doses to about 46.1 µM), inactives show top-dose activity change, positive = activation, most hits filed as activators; 210,000 tested, 2.8% active; AID 1458, 2008; note: % of control where 0% means no effect; nearly all actives have a fitted effect of over 55% in size
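HEK293 cells carry an SMN2 […]–luciferase reporter in which exon 7 inclusion puts luciferase in frame. Cells were plated 10-12 h before compound addition, then incubated 30-36 h at 37C. ONE-Glo luminescence was read; sodium butyrate at 4.5 mM final served as control.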
NPC1 promoter act = qHTS Assay for NPC1 Promoter Activators | Huh7 NPC1 promoter luciferase reporter, 24 h | Potency, µM (doses to about 9.22 µM), inactives show at the highest dose activation, usual class: activators | 320,000 tested, 2.4% active; note: % of control where 0% means no effect; nearly all actives have a fitted effect of over 60% in size
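Huh7 reporter cells (NPC1 promoter driving luciferase) are dosed with compound for 24 h at 37 °C, 5% CO2; luciferase detection reagent is then added and luminescence measured after 10 min at ambient temperature.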
FLuc counter = qHTS profiling assay for firefly luciferase inhibitor/activator using purifed enzyme and Km concentrations of substrates (counterscreen for miR-21 project); Luciferin 4-monooxygenase (Photinus pyralis), P08659; AID 588342, 2011; 360,000 tested, 6.9% active; purified FLuc, Km substrates, luminescence inhibition; Potency, µM (titrated, usually from 57.5 µM), for the others: at the highest dose activity change, negative = inhibition, hits mostly inhibitors;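 note: plate controls were vehicle for no effect and reference inhibitor for full effect; nearly all actives have a fitted effect of over 55% in size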
Target sequence (P08659 whole entry, looked up): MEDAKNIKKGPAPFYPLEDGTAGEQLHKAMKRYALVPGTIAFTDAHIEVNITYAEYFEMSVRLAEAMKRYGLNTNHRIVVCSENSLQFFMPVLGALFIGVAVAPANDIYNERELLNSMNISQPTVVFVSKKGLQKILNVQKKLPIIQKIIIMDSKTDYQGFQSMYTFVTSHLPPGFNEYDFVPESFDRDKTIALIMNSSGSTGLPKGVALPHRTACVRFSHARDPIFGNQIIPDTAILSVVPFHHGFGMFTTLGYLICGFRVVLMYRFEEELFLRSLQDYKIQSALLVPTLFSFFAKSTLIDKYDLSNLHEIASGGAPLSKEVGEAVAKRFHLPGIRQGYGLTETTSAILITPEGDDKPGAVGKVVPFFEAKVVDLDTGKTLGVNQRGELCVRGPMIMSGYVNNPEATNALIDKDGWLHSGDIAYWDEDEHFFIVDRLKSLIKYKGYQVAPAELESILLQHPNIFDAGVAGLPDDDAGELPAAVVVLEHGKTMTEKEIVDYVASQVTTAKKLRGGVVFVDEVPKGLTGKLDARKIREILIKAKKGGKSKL
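Biochemical qHTS of compounds, final roughly 60 µM downward over six points, against 10 nM purified firefly luciferase using Km concentrations of substrates (10 uM D-luciferin, 10 uM ATP) in Tris acetate pH 7.5 buffer; luminescence output.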
ELG1 repair inh = qHTS screen for small molecules that inhibit ELG1-dependent DNA repair in human embryonic kidney (HEK293T) cells expressing luciferase-tagged ELG1. HEK293T ELG1-luciferase reporter, luminescence, 16 h; DNA damage induced by 5-fluorouridine. Potency, µM (series often up to 46.1 µM), without a hit: top-dose activity change, negative = inhibition, usual class: inhibitors. 330,000 tested, 2.3% active. AID 504467, 2011; note: % is set by controls: 0 for no effect and ±100 for the full control effect; nearly all actives have a fitted effect of over 55% in size
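Luminescence from the luciferase reporter, measured 30 min after ONE-Glo reagent at room temperature, was the read-out. Beforehand, 2,000 cells per well were exposed for 16 hr at 37 °C to 5-fluorouridine together with compound or vehicle.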
ELG1 genotoxic = qHTS screen for small molecules that induce genotoxicity in human embryonic kidney (HEK293T) cells expressing luciferase-tagged ELG1; HEK293T ELG1-luciferase reporter, luminescence, 16 h; Potency, µM (highest dose often 46 µM), for the others: at the top dose activity change, positive = activation, most hits filed as activators; 330,000 tested, 1.3% active; note: % of control where 0% means no effect; nearly all actives have a fitted effect of over 60% in size
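HEK293T cells expressing luciferase-tagged ELG1 were exposed to compound or DMSO vehicle for 16 hr at 37 °C and 5% CO2. Luciferase activity was then measured with ONE-Glo after 30 min at room temperature.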
Rab9 prom act = qHTS Assay for Rab9 Promoter Activators; Huh7 Rab9 promoter-luciferase reporter, luminescence, 24 h; 320,000 tested, 2.8% active; Potency, µM (titrated, usually from 9.22 µM), for the others: at the top dose activation, negative = inhibition, hits mostly activators; note: % of control where 0% means no effect; nearly all actives have a fitted effect of over 60% in size
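Quantitative HTS format; Huh7 Rab9-luciferase reporter cells (1500/well) receive compound 2 h post-plating, incubate 24 h at 37 °C, then get luciferase reagent for 10 min before luminescence reading.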
An asterisk follows results filed as active; ? = inconclusive; / = no result given; [ ] = remark or other dose. Hits are enriched below; roughly 9.2% of the tested compounds scored in any of these assays. Calls come from the whole dose curve; as a rule, active = well fitted curve in the direction sought with a large enough effect; inconclusive = small, poorly fitted or top-dose-only effect, or another doubt; inactive = no such curve, though single readings can be large; an effect the other way counts as inactive or inconclusive. Potency is the fitted concentration of half-maximal effect.

SMILES	SMN2 splice enh	NPC1 promoter act	FLuc counter	ELG1 repair inh	ELG1 genotoxic	Rab9 prom act
CC(C)CC(=O)Nc1cccc(-c2cn3cccnc3n2)c1	/	/	24µM*	/	/	/
C/C(=N/NC(=O)c1ccoc1C)c1ccc(NC(=O)C2CCCC2)cc1	?	23%	?	?	?	27%
CCCCCn1c(SCc2ccncc2)nc2cc(C(=O)NCc3ccco3)ccc2c1=O	2%	-4%	2%	6.5µM*	-9%	1%
COC(=O)c1c(-c2cccc3ccccc23)csc1NC(=O)Cc1ccc(OC)c(OC)c1	-53%	-5%	0%	21µM*	-18%	-3%
N=c1sccn1CC(=O)Nc1ccc(SC(F)F)cc1	-21%	-3%	-5%	10%	-5%	0%
COc1cc(/C=C2/C(=O)NN(c3ccc(Cl)cc3)C2=O)cc(OC)c1O	/	0%	12µM*	5%	0%	-2%
O=C(Nc1cccc(Br)c1)c1ccc2c(c1)SC1=NS(=O)(=O)CCN12	/	8%	1%	?	-1%	-2%
Cc1cccc(C(=O)Nc2cccc3cccnc23)c1	/	4µM*	21µM*	?	14%	3.2µM*
O=C(Nc1nc(-c2cccs2)cs1)c1ccc(S(=O)(=O)N2CCCC2)cc1	/	0%	-1%	16µM*	-14%	-1%
Cc1cc(OCc2nc(-c3cccnc3)no2)c(C)cc1Br	-3%	11%	6%	1%	13%	12%
COc1ccc2c(c1)c1ncn(Cc3ccco3)c(=O)c1n2C	-7%	6%	?	16µM*	-7%	1%
Cc1ccc2c(C)c(C(=O)N(C)C(C)c3ccon3)oc2c1C (configuration not stated)	/	?	15µM*	?	?	3.2µM*
CS(=O)(=O)N1CCN(c2nc3ccc(Cl)cc3s2)CC1	/	?	?	?	7%	?
O=C(CCC1COc2ccccc2O1)NCC1COc2ccccc2O1 (configuration not stated)	-18%	-3%	0%	4%	-1%	-1%
COc1cc2c(cc1OC)C1C(=O)c3ccc4c(c3OC1CO2)C=CC(C)(C)O4 (configuration not stated)	-73%	/	/	/	/	/
CCc1nc2oc3cc(OC)ccc3c(=O)c2c(=O)n1-c1ccccc1	25µM*	?	-10%	?	?	?
O=C(/C=C/c1ccccc1)OCc1cncs1	7%	29%	27µM*	?	?	?
Cc1ccc(S(=O)(=O)N2CC(O)CC2C(=O)O)cc1 (configuration not stated)	/	-5%	0%	6%	-3%	0%
Cc1cc(C(=O)Nc2cc(S(C)(=O)=O)ccc2Cl)c(C)o1	/	/	/	4%	2%	/
COc1ccc(OCCC(=O)NCCN2CCOCC2)cc1	0%	-1%	-1%	0%	0%	-1%
CCC(C(=O)Nc1nnc2n1CCS2)c1ccccc1 (configuration not stated)	/	/	1%	/	/	/
COC(=O)c1nn(-c2ccc3c(c2)OCO3)cc1O	?	?	11µM*	?	?	20%
COc1ccccc1NC(=S)NNC(=O)c1nn(C)c(C)c1Br	22%	14%	15µM*	?	7%	0%
